# Screens (PubChem BioAssay)
# KDM5B inh: Primary screen for KDM5B Histone Demethylases FDH-coupled qHTS | Potency, µM (series often up to 57.7 µM), usual class: inhibitors | KDM5B demethylase, FDH-coupled NADH fluorescence (FDH is formaldehyde dehydrogenase) | AID 1347165, 2019 | Lysine-specific demethylase 5B (Homo sapiens), Q9UGL1 | 220,000 tested, 2.6% active; active = well fitted inhibition curve with a large enough effect; inconclusive = small, poorly fitted or top-dose-only effect; inactive = no such curve, though single readings can be large or run the other way; note: potency is the fitted concentration of half-maximal effect; 0% is about no effect; nearly all actives have a fitted effect of over 70% in size
# Target sequence (Q9UGL1 whole entry, looked up): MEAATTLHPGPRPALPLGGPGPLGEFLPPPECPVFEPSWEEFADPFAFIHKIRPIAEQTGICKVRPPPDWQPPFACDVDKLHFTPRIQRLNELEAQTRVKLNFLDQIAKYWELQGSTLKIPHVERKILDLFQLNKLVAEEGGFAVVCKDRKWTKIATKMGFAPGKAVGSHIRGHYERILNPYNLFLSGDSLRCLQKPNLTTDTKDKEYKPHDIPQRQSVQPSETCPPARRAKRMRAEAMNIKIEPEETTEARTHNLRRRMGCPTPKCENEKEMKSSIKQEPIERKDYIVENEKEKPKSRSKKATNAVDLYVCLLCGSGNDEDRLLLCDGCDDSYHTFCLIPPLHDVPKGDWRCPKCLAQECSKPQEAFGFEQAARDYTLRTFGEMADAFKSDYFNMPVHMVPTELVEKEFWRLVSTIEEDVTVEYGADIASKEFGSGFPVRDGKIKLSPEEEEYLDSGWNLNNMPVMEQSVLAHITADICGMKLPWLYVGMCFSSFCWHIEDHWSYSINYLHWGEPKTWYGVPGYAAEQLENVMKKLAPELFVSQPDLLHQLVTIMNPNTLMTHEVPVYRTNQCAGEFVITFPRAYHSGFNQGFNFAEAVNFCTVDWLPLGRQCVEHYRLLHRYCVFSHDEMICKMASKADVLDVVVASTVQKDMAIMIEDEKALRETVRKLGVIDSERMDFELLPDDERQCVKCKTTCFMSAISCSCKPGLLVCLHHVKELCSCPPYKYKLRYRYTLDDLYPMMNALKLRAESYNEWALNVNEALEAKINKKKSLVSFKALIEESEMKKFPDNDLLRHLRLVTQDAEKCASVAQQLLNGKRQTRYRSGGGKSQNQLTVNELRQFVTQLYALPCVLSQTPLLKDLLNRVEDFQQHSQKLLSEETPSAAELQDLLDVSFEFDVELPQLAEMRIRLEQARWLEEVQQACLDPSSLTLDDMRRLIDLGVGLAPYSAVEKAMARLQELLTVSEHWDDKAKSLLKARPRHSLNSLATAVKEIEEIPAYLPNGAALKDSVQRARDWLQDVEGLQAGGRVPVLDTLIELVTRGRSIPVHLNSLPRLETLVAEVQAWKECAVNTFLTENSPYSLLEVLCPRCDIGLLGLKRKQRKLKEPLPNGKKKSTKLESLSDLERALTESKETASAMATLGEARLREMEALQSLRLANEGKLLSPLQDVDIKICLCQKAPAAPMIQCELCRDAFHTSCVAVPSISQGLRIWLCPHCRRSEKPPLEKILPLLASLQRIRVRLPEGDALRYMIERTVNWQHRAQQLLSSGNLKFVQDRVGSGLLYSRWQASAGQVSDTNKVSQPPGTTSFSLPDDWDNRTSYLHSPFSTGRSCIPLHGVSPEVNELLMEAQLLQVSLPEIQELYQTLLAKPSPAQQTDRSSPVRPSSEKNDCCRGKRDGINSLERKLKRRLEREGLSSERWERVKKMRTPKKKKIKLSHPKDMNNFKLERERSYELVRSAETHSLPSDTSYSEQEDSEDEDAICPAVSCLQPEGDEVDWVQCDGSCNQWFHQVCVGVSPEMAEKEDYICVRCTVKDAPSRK
#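 Compound dilutions met 200 nM (final) KDM5BΔAP for 10 min at room temperature before substrate addition. The substrate mix held 12.5 µM H3K4me3 with cofactors 25 µM α-ketoglutarate and 50 µM Fe²⁺. NADH signal gain over 30 min defined activity.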
# IP6K1 inh: Primary qHTS assay for small molecule inhibitors of Inositol hexaphosphate kinase 1 (IP6K1). IP6K1 kinase, ADP-Glo luminescence, 2 h; active compounds read low. activity change, % (series mostly up to about 58 µM). 140,000 tested, 0.81% active; in the data active = activity change below about -25%; note: % is set by controls: 0 for no effect and ±100 for the full control effect
#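 ADP-Glo luminescence measures ADP made by human IP6K1 during a 2 h RT reaction with ATP/IP6 (mix at 1.3 mM/130 uM); top library doses 57.5 and 19.1 uM final.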
# The depositor's hits bear a star; i = inactive; ? = inconclusive; nt = no result given. Shown are actives, neighbours in structure and some others; about 2.7% of the full set was active somewhere.
SMILES,KDM5B inh,IP6K1 inh
Cc1noc(C)c1-c1cc2cc(C(C)C)oc2c(-c2c(C)noc2C)n1,i,1.9
O=C(C1CC1)N1CCC2(CC1)CC(c1cccc(C(F)(F)F)c1)=NO2,nt,11.7
Cc1ccc(C(=O)N2CCN(c3nnc4c(Cl)cccn34)CC2)cc1,i,11.2
Cc1ccc2c(n1)N(C)[C@H](CO)CCN(Cc1ccc(F)cc1)C2,35.5µM*,-2.7
COc1ccc(-c2cnc3[nH]cc(CC(=O)N4CCN(c5ccccn5)CC4)c3c2)cc1,28.2µM*,-8.7
O=C(O)c1ccc2c(c1)n(Cc1cccc(F)c1)c(=O)c1ccnn12,28.2µM*,9.4
O=C(CCn1c(=O)oc2cc(Cl)ccc21)Nc1cccc(-c2nnc3n2CCCCC3)c1,i,nt
COCCN1Cc2ccc(NCc3ccccc3)nc2C(C)(C(=O)NCc2ccccc2)C1 (stereo unspecified),28.2µM*,7.1
CCOc1ccccc1C(=O)NCc1nnc2c(-c3nc(C4CC4)no3)cccn12,i,2.7
Cc1ccccc1OCC(=O)Nc1c(NC2CCCCC2)c2ccccc2oc1=O,i,nt
O=[S+]([O-])(NC1CCCN(c2ccnc3ccnn23)C1)c1cccc(C(F)(F)F)c1 (stereo unspecified),nt,17.4
CCOC(=O)c1cnc2c(C)cc(C)cc2c1Nc1cccc([N+](=O)[O-])c1,i,nt
COc1ccc(-c2ccc(C(=O)NCC(F)F)c(Cl)c2)nn1,nt,4.4
CCN(C(=O)c1cccc(F)c1F)[C@@H]1CCN(c2ncccc2C#N)C[C@H]1O,28.2µM*,12.7
COc1ccc(F)cc1-c1cccc(C(=O)NCCNC(=O)Nc2ccc(Cl)cc2)c1,nt,-4.1
CN(C)CCCNC1CCCC1,i,nt
Cc1cc(C)cc(NC(=S)N[C@H]2CO[C@H]3[C@@H]2OC[C@H]3OC(=O)NC2CCCCC2)c1,i,2.8
N#Cc1ccc(NC(=O)COC(=O)c2nc(-c3ccccc3)n(-c3ccccc3)n2)cc1,i,nt
CCCN1CCN(C(=O)c2ccc3c(c2)n(Cc2ccc(F)cc2)c(=O)c2ccnn23)CC1,22.4µM*,7.4
O=C(O)c1ccc2c(c1)n(Cc1ccc(F)cc1)c(=O)c1ccnn12,20µM*,-3.6
O=C(Nc1ccnc(Cl)c1)[C@@H]1CCCN1c1ccnc2ccnn12,nt,0.2
O=C(O)C[C@@H]1CCN(C(=O)c2ccco2)C[C@@H]1CC1=NCCc2ccccc21,?,11.4
Cc1ccc(Cc2c(C)nc3c(C(=O)N4CCC(Cc5nncn5CC5CC5)CC4)cnn3c2C)cc1,28.2µM*,12.8
O=C(C1CC(=O)N(c2n[nH]c3cccc(F)c23)C1)N1CCN(c2ccc(Cl)cc2)CC1 (stereo unspecified),22.4µM*,-8.2
COCCNc1ncccc1-c1noc([C@@H]2CCCN2C2CCN(C)CC2)n1,31.6µM*,2.2
SMILES,KDM5B inh,IP6K1 inh
Cc1cccc2c(C(=O)N(C)C(C)Cc3ccccn3)cc(-c3cnc(N)nc3)nc12 (stereo unspecified),31.6µM*,12.2
COc1ccc(CCC(=O)N2CCCC(Cc3noc(-c4ccccc4)n3)C2)cc1 (stereo unspecified),i,0.0
CCOc1ccc(-c2cc3c(=O)n(CCNC(=O)c4ccc(C)c(C)c4)ccn3n2)cc1,17.8µM*,-5.9
CNC(=O)c1ccc(CN(CC(=O)NC2(C#N)CCCCC2)C2CC2)cc1,i,nt
O=C(NCc1cccnc1)c1nc(-c2cc(Cl)cc(Cl)c2)c2ccccn12,i,-8.4
CC(NC(=O)COc1ccc(F)cc1)C(=O)N1CCN(c2ccccn2)CC1 (stereo unspecified),28.2µM*,11.7
CC1=C/C(=N/NC(=O)c2cc(C)oc2C)CC1,i,nt
O=C(c1ccccn1)N1CCc2nc(C3CC3)nc(-c3ccc(Cl)cc3)c2C1,?,-3.4
CCOc1ccccc1C(=O)NC(C)C(=O)N1CCN(c2ccccn2)CC1 (stereo unspecified),22.4µM*,1.2
O=C(NCc1ccccn1)C1CCN(c2nccc(-c3cccnc3)n2)CC1,?,7.9
CNC(=O)c1cccc(-c2cnc(Nc3cccnc3OC)c3c2CCO3)c1,35.5µM*,-5.2
CC1CCCN(C(=O)CNC(=O)c2ccc(-c3cnc4ccccc4c3)cc2)C1 (stereo unspecified),nt,18.0
Cc1nc2nc(N(Cc3ccccc3)C(=O)c3ccco3)[nH]n2c(=O)c1C,i,nt
C=CCN1Cc2cc(F)ccc2N(CC(O)COc2ccccc2)CCC1=O (stereo unspecified),nt,-8.8
NC(=O)N/N=C/c1ccccc1Br,i,nt
CCCc1nc2ccccc2c(C(=O)OCC(=O)NCC(F)(F)F)c1CC,i,nt
CC(C)CNC(=O)c1cc(C2CC2)nc2onc(C3CCNC3)c12 (stereo unspecified),100µM*,-3.9
N#Cc1cccc(-c2ccnc(N[C@H]3CO[C@H]4[C@@H]3OC[C@@H]4NC(=O)N3CCOCC3)n2)c1,31.6µM*,-5.9
Cc1ccc(-c2cccc(CN3CCCC3C(=O)NCC3CC3)c2)cc1Cl (stereo unspecified),nt,5.0
O=C(Cn1ccn2nc(-c3ccc(F)cc3)c(CO)c2c1=O)Nc1cc(F)ccc1Cl,i,5.3
Cc1nc2scc(CC(=O)NCc3ccco3)n2c(=O)c1-c1cc(C)n(-c2cc(F)ccc2F)n1,25.1µM*,-4.9
COCc1ccc2c(c1)c(OC(C)(C)C(=O)Nc1ccccn1)nn2CCC(C)C,i,2.9
CN(c1cc(=O)c2ccnc(-c3ccc(F)c(Cl)c3)c2o1)C1CCOCC1,35.5µM*,-1.5
Cc1cc(-c2cc3c(ccn3C(C)C)c(C(=O)NCc3c(C)cc(C)[nH]c3=O)n2)ccn1,i,13.6
O=C(N[C@H]1CCN2C(=O)c3cc(-c4cccs4)ccc3NC(=O)[C@H]12)C1CCCC1,39.8µM*,-4.7
SMILES,KDM5B inh,IP6K1 inh
O=C(CCc1nc2ccc(Cl)cc2[nH]1)N1CCc2c(nc3cc(-c4ccccc4)[nH]n3c2=O)C1,31.6µM*,13.2
Fc1ccccc1CN1CCOC[C@H]1c1ncc(-c2cccc(Cl)c2)[nH]1,?,-1.1
N#Cc1cccnc1-c1cccc(C(=O)NCCNC(=O)c2ccc(C(F)(F)F)cc2)c1,nt,8.2
Cc1noc(C)c1[S+](=O)([O-])N1CC2(C1)NC(=O)c1ccccc1O2,i,-4.3
COc1ccc(-c2ccc(C(=O)N3Cc4[nH]cnc4CC3C(=O)O)o2)cc1 (stereo unspecified),28.2µM*,-5.1
Cc1noc(-c2ccn3c(CNC(=O)c4ccccc4F)nnc3c2)n1,i,25.8
O=C(NCc1nnc2cc(-c3nc(C4CC4)no3)ccn12)c1cccc(Cl)c1,14.1µM*,33.4
CCOc1cc(C2NC(=O)N(C)C(C)=C2C(=O)OC2CCCC2)cc(Br)c1O (stereo unspecified),i,nt
Cc1cccc(-c2nocc2CCC(=O)N2CCN(c3cccc(C)c3)CC2)c1,i,10.9
Cc1cccc(NC(=O)N2CCN(Cc3nc(-c4cccc(C(F)(F)F)c4)no3)CC2)c1,i,nt
Cc1cc(CNC(=O)c2cc(-c3ccccc3F)cc3c2OCCN3C)no1,31.6µM*,-21.7
Cc1cc(C)c(CNC(=O)c2nc(-c3cccc(O)c3)cc3[nH]ccc23)c(=O)[nH]1,31.6µM*,-14.9
